# This is one part of a sample in which the strongest signals are shown more often than they occur.
# What was measured:
# Test in all cases: glycan array binding signal (z-score within array); higher = stronger binding
# Details in all cases: glycan notation: IUPAC condensed, linker removed; mutation: N130D
# [1] = molecular target: Fuc(a1-2)Gal(b1-3)[Fuc(a1-4)]GlcNAc
# Outline: (§1)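 Negative Z-scores can be read as non-binding. The Z-score is calculated within each array and then averaged across arrays of one protein sequence at different concentrations or buffers and across linkers. Arrays, 3228 in all, were curated from the Consortium for Functional Glycomics database and kept only where the protein sequence was available.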
# [2] = molecular target: Fuc(a1-2)Gal(b1-4)GlcNAc(b1-2)Man(a1-3)[Fuc(a1-2)Gal(b1-4)GlcNAc(b1-2)Man(a1-6)]Man(b1-4)GlcNAc(b1-4)[Fuc(a1-6)]GlcNAc
# Outline: as §1
# [3] = molecular target: Fuc(a1-2)Gal(b1-4)GlcNAc(b1-3)Gal(b1-4)GlcNAc(b1-3)Gal(b1-4)GlcNAc
# Outline: as §1
# [4] = molecular target: Fuc(a1-2)[Gal(a1-3)]Gal(b1-3)GlcNAc(b1-3)GalNAc
# Outline: as §1
# [5] = molecular target: Fuc(a1-2)[Gal(a1-3)]Gal(b1-4)GlcNAc(b1-3)GalNAc
# Outline: as §1
# [6] = molecular target: Fuc(a1-2)[Gal(a1-3)]Gal(b1-4)[Fuc(a1-3)]GlcNAc(b1-3)GalNAc
# Outline: as §1
# [7] = molecular target: Fuc(a1-2)[GalNAc(a1-3)]Gal(b1-4)GlcNAc(b1-6)GalNAc
# Outline: as §1
# [8] = molecular target: Fuc(a1-3)[Gal(b1-4)]GlcNAc6S
# Outline: as §1
# [9] = molecular target: Fuc(b1-3)GlcNAc
# Outline: as §1
# [10] = molecular target: Gal(a1-4)Gal(b1-4)GlcNAc(b1-3)Gal(b1-4)Glc
# Outline: as §1
# [11] = molecular target: Gal(b1-3)[Fuc(a1-4)]GlcNAc(b1-3)Gal(b1-4)[Fuc(a1-3)]GlcNAc
# Outline: as §1
# [12] = molecular target: Gal(b1-3)[Fuc(a1-4)]GlcNAc(b1-6)GalNAc
# Outline: as §1
# [13] = molecular target: Gal(b1-4)GlcNAc(b1-2)Man
# Outline: as §1
# [14] = molecular target: Gal(b1-4)GlcNAc(b1-2)Man(a1-6)[GlcNAc(b1-2)Man(a1-3)]Man(b1-4)GlcNAc(b1-4)GlcNAc
# Outline: as §1
# [15] = molecular target: Gal(b1-4)GlcNAc(b1-3)Gal(b1-4)GlcNAc(b1-3)Gal(b1-4)GlcNAc(b1-2)Man(a1-3)[Gal(b1-4)GlcNAc(b1-3)Gal(b1-4)GlcNAc(b1-3)Gal(b1-4)GlcNAc(b1-2)Man(a1-6)]Man(b1-4)GlcNAc(b1-4)GlcNAc
# Outline: as §1
# [16] = molecular target: Gal(b1-4)GlcNAc(b1-3)Gal(b1-4)GlcNAc(b1-3)Gal(b1-4)GlcNAc(b1-3)Gal(b1-4)GlcNAc(b1-3)Gal(b1-4)GlcNAc(b1-2)[Gal(b1-4)GlcNAc(b1-3)Gal(b1-4)GlcNAc(b1-3)Gal(b1-4)GlcNAc(b1-3)Gal(b1-4)GlcNAc(b1-3)Gal(b1-4)GlcNAc(b1-6)]Man(a1-6)[Gal(b1-4)GlcNAc(b1-3)Gal(b1-4)GlcNAc(b1-3)Gal(b1-4)GlcNAc(b1-3)Gal(b1-4)GlcNAc(b1-3)Gal(b1-4)GlcNAc(b1-2)Man(a1-3)]Man(b1-4)GlcNAc(b1-4)[Fuc(a1-6)]GlcNAc
# Outline: as §1
# [17] = molecular target: Gal(b1-4)GlcNAc(b1-3)Gal(b1-4)GlcNAc(b1-3)[Gal(b1-4)GlcNAc(b1-3)Gal(b1-4)GlcNAc(b1-6)]GalNAc
# Outline: as §1
# [18] = molecular target: Gal3S(b1-4)[Fuc(a1-3)]GlcNAc
# Outline: as §1
# [19] = molecular target: Gal6S(b1-3)GlcNAc6S
# Outline: as §1
# [20] = molecular target: GalNAc(a1-3)GalNAc(b1-3)Gal(a1-4)Gal(b1-4)GlcNAc
# Outline: as §1
# [21] = molecular target: GalNAc(b1-3)GlcNAc
# Outline: as §1
# [22] = molecular target: GalNAc3S(b1-4)GlcNAc3S
# Outline: as §1
# [23] = molecular target: GlcNAc(a1-4)Gal(b1-4)GlcNAc(b1-3)Gal(b1-4)GlcNAc
# Outline: as §1
# [24] = molecular target: GlcNAc(b1-3)[GlcNAc(b1-4)][GlcNAc(b1-6)]GlcNAc
# Outline: as §1
# [25] = molecular target: Man(a1-2)Man(a1-2)Man(a1-3)Man
# Outline: as §1
# [26] = molecular target: Man(a1-2)Man(a1-6)[Man(a1-3)]Man(a1-6)[Man(a1-2)Man(a1-2)Man(a1-3)]Man
# Outline: as §1
# [27] = molecular target: Neu5Ac(a2-3)Gal(b1-3)GlcNAc(b1-6)GalNAc
# Outline: as §1
# [28] = molecular target: Neu5Ac(a2-3)Gal(b1-4)Glc
# Outline: as §1
# [29] = molecular target: Neu5Ac(a2-3)Gal(b1-4)GlcNAc(b1-2)Man
# Outline: as §1
# [30] = molecular target: Neu5Ac(a2-3)Gal(b1-4)GlcNAc(b1-2)[Neu5Ac(a2-3)Gal(b1-4)GlcNAc(b1-6)]Man(a1-6)[Neu5Ac(a2-3)Gal(b1-4)GlcNAc(b1-2)Man(a1-3)][GlcNAc(b1-4)]Man(b1-4)GlcNAc(b1-4)GlcNAc
# Outline: as §1
# [31] = molecular target: Neu5Ac(a2-3)Gal(b1-4)GlcNAc(b1-3)Gal(b1-3)GlcNAc
# Outline: as §1
# [32] = molecular target: Neu5Ac(a2-3)Gal(b1-4)GlcNAc(b1-6)GalNAc
# Outline: as §1
# [33] = molecular target: Neu5Ac(a2-3)Gal(b1-4)[Fuc(a1-3)]GlcNAc(b1-3)GalNAc
# Outline: as §1
# [34] = molecular target: Neu5Ac(a2-6)Gal(b1-4)GlcNAc(b1-2)Man(a1-3)[GlcNAc(b1-4)][Neu5Ac(a2-6)Gal(b1-4)GlcNAc(b1-2)Man(a1-6)]Man(b1-4)GlcNAc(b1-4)GlcNAc
# Outline: as §1
# [35] = molecular target: Neu5Ac(a2-6)Gal(b1-4)GlcNAc(b1-2)Man(a1-6)Man(b1-4)GlcNAc(b1-4)GlcNAc
# Outline: as §1
# [36] = molecular target: Neu5Ac(a2-6)Gal(b1-4)GlcNAc(b1-3)Gal(b1-4)GlcNAc(b1-2)Man(a1-3)[Neu5Ac(a2-6)Gal(b1-4)GlcNAc(b1-3)Gal(b1-4)GlcNAc(b1-2)Man(a1-6)]GalNAc
# Outline: as §1
# [37] = molecular target: Neu5Ac(a2-6)Gal(b1-4)GlcNAc(b1-6)GalNAc
# Outline: as §1
# [38] = molecular target: Neu5Ac(a2-6)Gal(b1-4)GlcNAc(b1-6)[Gal(b1-3)]GalNAc
# Outline: as §1
# [39] = molecular target: Neu5Ac(a2-8)Neu5Ac(a2-3)Gal(b1-4)Glc
# Outline: as §1
# [40] = molecular target: Neu5Ac9Ac(a2-3)Gal(b1-4)GlcNAc
# Outline: as §1
binder,measurement,setting,value
Pwp5 DD (Candida glabrata) (protein) MGSSHHHHHHSSGLVPRGSHMASANPVPLTNVCYFPEEYPRQAGFRAITAGLASTILQGSVDELLNYSGLSSLTTQQTTTTTPNFQLPTLPLPTNVYGLTVVPLYLLVQLQGYFVPPVSGQYTFSLENTDDAAIIFFGNPSAFPCGDLSAWPQASADDITVTDGTFPSRTLFLKAGVAYPMRISYYNSLGSGNLAVSFTDPGGTKRTNWNGYIWRYNSCSTCTYT,glycan array binding signal (z-score),[1],0.621
same,glycan array binding signal (z-score),[2],2.89
same,glycan array binding signal (z-score),[3],-1.56
same,glycan array binding signal (z-score),[4],-0.233
same,glycan array binding signal (z-score),[5],0.126
same,glycan array binding signal (z-score),[6],-0.895
same,glycan array binding signal (z-score),[7],-0.759
same,glycan array binding signal (z-score),[8],-0.328
same,glycan array binding signal (z-score),[9],-0.571
same,glycan array binding signal (z-score),[10],0.021
same,glycan array binding signal (z-score),[11],-0.574
same,glycan array binding signal (z-score),[12],4.76
same,glycan array binding signal (z-score),[13],-0.513
same,glycan array binding signal (z-score),[14],3.33
same,glycan array binding signal (z-score),[15],3.2
same,glycan array binding signal (z-score),[16],3.61
same,glycan array binding signal (z-score),[17],-0.447
same,glycan array binding signal (z-score),[18],-0.734
same,glycan array binding signal (z-score),[19],2.71
same,glycan array binding signal (z-score),[20],1.09
same,glycan array binding signal (z-score),[21],-0.687
same,glycan array binding signal (z-score),[22],3.21
same,glycan array binding signal (z-score),[23],0.377
same,glycan array binding signal (z-score),[24],-0.559
same,glycan array binding signal (z-score),[25],-0.413
same,glycan array binding signal (z-score),[26],-0.259
same,glycan array binding signal (z-score),[27],0.895
same,glycan array binding signal (z-score),[28],-0.436
same,glycan array binding signal (z-score),[29],2.67
same,glycan array binding signal (z-score),[30],11.6
same,glycan array binding signal (z-score),[31],-0.723
same,glycan array binding signal (z-score),[32],0.366
same,glycan array binding signal (z-score),[33],3.63
same,glycan array binding signal (z-score),[34],3.92
same,glycan array binding signal (z-score),[35],0.32
same,glycan array binding signal (z-score),[36],0.149
same,glycan array binding signal (z-score),[37],0.08
same,glycan array binding signal (z-score),[38],-0.062
same,glycan array binding signal (z-score),[39],-0.613
same,glycan array binding signal (z-score),[40],-0.213
